Bioassay records: PubChem BioAssay, several laboratories
Most compounds without a hit are left out; they make up all but 3.3% or so of the library.
Arbovirus anti: antivirals against arbovirus infection, primary screen, cell-based, full library, 10K replicate subset; arbovirus infection cell-based antiviral screen; inhibition, % at 10 µM; actives 0.37% (n = 200,000); AID 1251, 2008; in the data active = inhibition above about 30%
PERK inhibitor: block of dimerizer-induced PERK translation repression, primary screen, PERK inhibitor project, CHO PERK-DD cells, SEAP luminescence, HTS. Eukaryotic translation initiation factor 2-alpha kinase 3 (Homo sapiens), Q9NZJ5. inhibition, % at 5.6 µM. actives 0.17% (n = 220,000). CHO PERK-DD fusion, SEAP luminescence translation reporter;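 active = inhibition above the mean inhibition of all tested compounds plus 3 SD, set separately per screening campaign, cut at about 2.9% in these data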;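 also: PERK kinase domain activated by AP20187 dimerizer at 100 nM; 0% = DMSO with dimerizer and 100% = rapamycin at 8.4 µM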
ROMK primary: ROMK potassium channel modulators, primary screen, cell-based, thallium flux, MLSMR library | Tet-inducible ROMK, thallium flux fluorescence; actives lie on both sides | actives 2% (n = 130,000) | ATP-sensitive inward rectifier potassium channel 1 (Homo sapiens), P48048 | B-score at 10 µM;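 active = signal ratio slope over the read window, or its plate-corrected B-score, at least 3 SD from the plate mean, either direction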;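 also: B-score of the F/F0 ratio slope over 7 to 12 s after thallium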
Target sequence (P48048 whole entry, looked up): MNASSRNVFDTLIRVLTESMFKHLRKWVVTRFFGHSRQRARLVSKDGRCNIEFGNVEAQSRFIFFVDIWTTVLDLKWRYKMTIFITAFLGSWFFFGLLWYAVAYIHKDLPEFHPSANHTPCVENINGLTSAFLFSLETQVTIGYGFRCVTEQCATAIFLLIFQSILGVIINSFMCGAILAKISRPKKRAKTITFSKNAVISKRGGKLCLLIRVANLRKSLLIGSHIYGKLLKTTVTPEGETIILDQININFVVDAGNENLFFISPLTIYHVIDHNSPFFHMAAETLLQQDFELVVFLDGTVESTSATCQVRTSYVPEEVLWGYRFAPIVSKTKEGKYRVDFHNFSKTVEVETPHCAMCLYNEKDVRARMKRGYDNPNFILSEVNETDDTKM
WT yeast gro inh: growth inhibition of WT strain, primary screen, mitochondrial fusion inhibitor project, WT and mutant strains, chemical genetic. mitochondrial fusion phenotypic screen. inhibition, % at 10 µM. actives 2.1% (n = 190,000); in the data active = inhibition above about 58%; tested in S. cerevisiae
* = called active by the depositor; / = not tested or not shown.

SMILES	Arbovirus anti	PERK inhibitor	ROMK primary	WT yeast gro inh
CCCc1ccc(-c2cc(NC(=O)CSc3nnc(N)s3)n(-c3ccccc3)n2)cc1	-34.0	-0.4	/	0.5
COc1ccc(C(O)C(CN2CCOCC2)c2ccccc2)cc1F (centres undefined)	7.2	0.1	/	26.0
COc1cccc(OC)c1NC(=O)CN1CCC(NC(=O)c2cccc(F)c2)CC1	-4.9	-0.9	/	3.7
COc1ccc(N2CC(O)=C(c3nc4ccccc4s3)C2=N)cc1	-1.4	-0.9	/	-3.0
CC1CCC(C(C)C)C(OCC(O)CNC(C)c2ccccc2)C1 (centres undefined)	-37.7	-1.2	-1.88	67.4*
COc1ccc(NC(=S)NC(=O)c2ccccc2Cl)cc1	3.6	0.6	5.35*	-4.5
CCC1(N(C(C)=O)c2ccc(OC)cc2)C(=O)c2ccccc2C1=O	1.4	-1.0	/	-2.7
Cc1cccc(N2CCN(C(=O)C(Cc3ccccc3)n3cccc3)CC2)c1C (centres undefined)	-23.6	0.0	/	68.9*
O=c1cc(-c2ccc(C3CCCCC3)cc2)[nH][nH]1	-3.0	0.1	0.372	68.8*
COc1cc(SC)ccc1C(=O)NCCOc1ccc(Cl)cc1	-0.2	0.1	/	62.0*
CCCCn1c(-c2csc3c2CCCC3)n[nH]c1=S	-3.3	-0.2	-0.576	20.4
CCCCSc1nnc(-c2ccc(C)cc2)c2ccccc12	-11.9	0.3	0.44	78.0*
Cc1cc(C)cc(NC(=O)C2CCCN2/C=C/C(=O)C(F)(F)F)c1 (centres undefined)	6.5	1.0	/	-6.3
CCCCCCn1c(N2CCN(c3ccccc3)CC2)nc2c1c(=O)n(C)c(=O)n2C	-32.6	0.0	-0.241	66.3*
Cc1cc(Nc2ccccc2)c2c([N+](=O)[O-])ccc(C)c2n1	-9.9	1.1	-0.822	70.9*
Cc1ccc(-n2c(C)cc(/C=N/NC(=O)CC3(C)OCCO3)c2C)c(C)c1	6.1	0.4	1.56	27.9
COC(=O)N/N=C/c1cc(C)n(-c2ccc(F)cc2)c1C	4.1	0.7	/	-2.7
CCOc1cc(/C=N/NC(=O)CCc2n[nH]c(=O)[nH]c2=O)ccc1O	6.9	0.8	1.09	-9.9
CCOc1cccc(C(=O)Nc2ccccc2N2CCN(C(=O)C(C)C)CC2)c1	34.9*	-1.1	-0.00454	19.2
Cc1cc(N2CCN(S(=O)(=O)c3ccc(Cl)cc3)CC2)c2ccccc2n1	35.6*	-1.9	2.74	10.5
O=C(Nc1nc(-c2ccc(Cl)cc2)cs1)NC1CCCCC1	-3.3	0.5	0.963	40.5
Nc1nc(F)cc(N2CCCCCC2)n1	3.8	0.2	0.719	-3.8
O=C(NCc1ccco1)c1cc(-c2ccccc2)on1	-7.4	0.6	0.307	59.7*
COc1ccc(-c2[nH]c(-c3ccc4c(c3)OCO4)nc2-c2ccccc2)cc1	-24.6	-1.4	/	71.0*
Cc1cccc(NC(=O)c2ccc(S(=O)(=O)N3CCCCC3)cc2)n1	6.2	/	/	11.8
SMILES	Arbovirus anti	PERK inhibitor	ROMK primary	WT yeast gro inh
Cc1cc(C(C)(C)C)ccc1OCCn1ccnc1	-15.1	-0.7	-2.46	71.6*
N/C(=N\N=C\c1ccc([N+](=O)[O-])cc1)c1nonc1N	/	3.4*	0.328	/
CC1(C#CC[N+]2(C)CCCCC2)CCC2C(O1)c1ccccc1OC2(C)C (centres undefined)	-2.4	0.3	-0.151	-16.5
CCOc1ccc(/C=N/Nc2cc(=O)n(C)c(=O)n2C)cc1	-1.6	-0.8	0.476	11.4
Cc1ccc(NC(=O)c2nc[nH]c2C(=O)N[C@@H](C)c2ccccc2)cc1	-20.0	-0.1	/	74.3*
CCCCNC(=O)c1sc(=S)n2c1[nH]c(=O)c1ccccc12	6.1	0.0	-1.49	-6.9
Cc1ccc(CNC(=O)Cn2cc(C(F)(F)F)ccc2=O)cc1	5.6	0.5	-0.505	10.3
O=C(NCCc1ccncc1)Nc1ccc(F)cc1	/	1.6	/	/
Cc1c(Cl)cccc1NC(=O)Cc1ccc([N+](=O)[O-])cc1	-7.3	0.3	-1.11	7.8
Cc1ccc(-c2cc(N)n(-c3ccc(F)cc3)n2)cc1	-3.9	3.4*	1.05	20.3
Cc1nc(CS(=O)c2ccc(Cl)cc2)cc(NCc2ccc(Cl)cc2Cl)n1 (centres undefined)	85.0*	-1.3	-0.022	58.7*
Cc1cccc(-n2nc(C)c3c(C(=O)O)cc(-c4cccs4)nc32)c1	41.9*	0.8	0.296	2.5
COc1ccc(OCCNC(=S)Nc2cccc3ccccc23)cc1	3.2	0.0	/	60.2*
Nc1nc2ccccc2n1CCOc1ccccc1Cl	8.6	-2.0	-3.9*	18.7
CCOc1ccc(-n2cc(C(=O)Nc3cccc(OC)c3)c3cc(OC)c(OC)cc3c2=O)cc1	-2.8	-1.3	/	23.4
O=C(Nc1ccc(Cl)cc1)c1csc(Cc2ccccc2)n1	13.0	0.8	-0.319	74.1*
O=S(=O)(N/N=C1/CCCc2ccccc21)c1ccc(Br)cc1	16.6	1.4	-3.7*	38.5
COc1ccc(-c2nsc3c(N4CCCCC4)ncnc23)cc1	0.0	1.0	/	7.9
COc1cccc(CN(Cc2cccnc2)S(=O)(=O)c2ccc(-n3cnnn3)c(C)c2)c1	7.8	-0.8	/	-23.1
O=C(Nc1cccc(Cl)c1)c1csc(-c2ccccc2)n1	9.3	2.1	/	61.3*
CCCC(=O)Nc1nnc(SCC(=O)NCc2cccs2)s1	6.4	0.1	/	2.4
Cc1cc(/C=C2\SC(=Nc3ccccc3)NC2=O)c(C)n1-c1ccc(S(N)(=O)=O)cc1	-1.9	0.2	/	2.0
CN(Cc1cccs1)c1nc(-c2cccnc2)nc2ccccc12	-21.4	-0.2	-0.822	64.3*
Oc1ccccc1Cn1c(-c2ccccc2O)nc2ccccc21	4.8	0.5	-0.789	9.8
Clc1ccc(-c2nnc(-c3ccco3)nc2N2CCCCC2)cc1	-9.0	-0.5	-0.0431	66.4*
SMILES	Arbovirus anti	PERK inhibitor	ROMK primary	WT yeast gro inh
Cc1cccc2sc(N(CCCN(C)C)C(=O)CN3C(=O)c4ccccc4C3=O)nc12	-1.5	0.0	0.00264	38.1
c1ccc(CC2CCN(C(c3cccs3)c3nnnn3C3CCCC3)CC2)cc1 (centres undefined)	2.5	0.7	0.911	31.4
CC1(C)Cc2cccc(C(=O)Nc3ccncc3)c2O1	/	-0.3	/	/
O=c1cc(-c2ccc(Br)cc2)[nH][nH]1	4.3	2.9*	0.971	6.0
COc1ccccc1NC(=O)C1(C)Cc2ccccc2C(=O)O1 (centres undefined)	-3.2	-0.4	/	1.7
NNC(=O)c1ccc(COc2cccc3ccccc23)cc1	-14.7	0.6	/	72.6*
Fc1ccc(-c2nc(-c3cccs3)[nH]c2-c2ccc(F)cc2)cc1	0.3	-0.1	0.301	77.9*
CCc1nnc(NC(=O)c2ccc(S(=O)(=O)N(CC)Cc3ccccc3)cc2)o1	-15.1	-0.9	/	62.7*
O=C(Nc1ccccc1F)Nc1cc(S(=O)(=O)N2CCOCC2)ccc1N1CCCC1	-2.9	0.5	-0.259	-14.0
CCCn1c(=O)[nH]c(=O)c2c1nc(-c1cccs1)n2CCOC	-1.0	-0.5	-0.578	-6.8
